# This excerpt belongs to a sample that is enriched for the strongest signals.
# Tests used:
# Assay in all cases: glycan array binding signal (z-score within array); higher = stronger binding
# Conditions in all cases: glycan notation: IUPAC condensed, linker removed
# [1] = molecular target: Fuc(a1-2)Gal(b1-3)[Fuc(a1-4)]GlcNAc(b1-2)Man(a1-3)[Fuc(a1-2)Gal(b1-3)[Fuc(a1-4)]GlcNAc(b1-2)Man(a1-3)]Man(b1-4)GlcNAc(b1-4)GlcNAc
# In short: (§1)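 The Consortium for Functional Glycomics database supplied 3228 glycan arrays, of which those lacking an available protein sequence were dropped. The binding signal, a within-array Z-score, was averaged across arrays of the same protein sequence and across linkers. Negative scores can be read as non-binding.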
# [2] = molecular target: Fuc(a1-2)[Gal(a1-3)]Gal(b1-4)GlcNAc(b1-3)GalNAc
# In short: as §1
# [3] = molecular target: Fuc(a1-2)[Gal(a1-3)]Gal(b1-4)GlcNAc(b1-6)GalNAc
# In short: as §1
# [4] = molecular target: Fuc(a1-2)[Gal(a1-4)]Gal(b1-4)GlcNAc
# In short: as §1
# [5] = molecular target: Fuc(a1-2)[GalNAc(a1-3)]Gal(b1-3)GlcNAc(b1-2)Man(a1-3)[Fuc(a1-2)[GalNAc(a1-3)]Gal(b1-3)GlcNAc(b1-2)Man(a1-6)]Man(b1-4)GlcNAc(b1-4)[Fuc(a1-6)]GlcNAc
# In short: as §1
# [6] = molecular target: Fuc(a1-2)[GalNAc(a1-3)]Gal(b1-4)[Fuc(a1-3)]GlcNAc(b1-3)GalNAc
# In short: as §1
# [7] = molecular target: Fuc(a1-3)[Gal(b1-4)]GlcNAc(b1-3)Gal(b1-3)[Fuc(a1-4)]GlcNAc
# In short: as §1
# [8] = molecular target: Fuc(a1-3)[Gal(b1-4)]GlcNAc(b1-3)Gal(b1-4)[Fuc(a1-3)]GlcNAc(b1-3)Gal(b1-4)[Fuc(a1-3)]GlcNAc
# In short: as §1
# [9] = molecular target: Fuc(a1-3)[Gal3S(b1-4)]GlcNAc6S
# In short: as §1
# [10] = molecular target: Fuc(a1-4)GlcNAc
# In short: as §1
# [11] = molecular target: Gal(a1-3)Gal(b1-4)GlcNAc
# In short: as §1
# [12] = molecular target: Gal(a1-4)Gal(b1-3)GlcNAc(b1-2)Man(a1-3)[Gal(a1-4)Gal(b1-3)GlcNAc(b1-2)Man(a1-6)]Man(b1-4)GlcNAc(b1-4)GlcNAc
# In short: as §1
# [13] = molecular target: Gal(b1-3)Gal(b1-4)GlcNAc
# In short: as §1
# [14] = molecular target: Gal(b1-3)GalNAc(b1-3)Gal
# In short: as §1
# [15] = molecular target: Gal(b1-3)GalNAc(b1-4)Gal(b1-4)Glc
# In short: as §1
# [16] = molecular target: Gal(b1-3)GlcNAc(b1-3)Gal(b1-4)Glc
# In short: as §1
# [17] = molecular target: Gal(b1-3)GlcNAc(b1-3)Gal(b1-4)GlcNAc
# In short: as §1
# [18] = molecular target: Gal(b1-3)GlcNAc(b1-3)Gal(b1-4)GlcNAc(b1-2)Man(a1-3)[Gal(b1-3)GlcNAc(b1-3)Gal(b1-4)GlcNAc(b1-2)Man(a1-6)]Man(b1-4)GlcNAc(b1-4)GlcNAc
# In short: as §1
# [19] = molecular target: Gal(b1-3)GlcNAc(b1-3)Gal(b1-4)GlcNAc(b1-2)[Gal(b1-3)GlcNAc(b1-3)Gal(b1-4)GlcNAc(b1-6)]Man(a1-6)[Gal(b1-3)GlcNAc(b1-3)Gal(b1-4)GlcNAc(b1-2)Man(a1-3)]Man(b1-4)GlcNAc(b1-4)[Fuc(a1-6)]GlcNAc
# In short: as §1
# [20] = molecular target: Gal(b1-3)GlcNAc(b1-3)Gal(b1-4)GlcNAc(b1-3)Gal(b1-4)GlcNAc(b1-2)[Gal(b1-3)GlcNAc(b1-3)Gal(b1-4)GlcNAc(b1-3)Gal(b1-4)GlcNAc(b1-6)]Man(a1-6)[Gal(b1-3)GlcNAc(b1-3)Gal(b1-4)GlcNAc(b1-3)Gal(b1-4)GlcNAc(b1-2)Man(a1-3)]Man(b1-4)GlcNAc(b1-4)[Fuc(a1-6)]GlcNAc
# In short: as §1
# [21] = molecular target: Gal(b1-3)GlcNAc(b1-3)Gal(b1-4)GlcNAc(b1-6)[Gal(b1-3)GlcNAc(b1-3)]Gal(b1-4)Glc
# In short: as §1
# [22] = molecular target: Gal(b1-3)GlcNAc6S
# In short: as §1
# [23] = molecular target: Gal(b1-3)[Fuc(a1-4)]GlcNAc(b1-3)Gal(b1-3)[Fuc(a1-4)]GlcNAc
# In short: as §1
# [24] = molecular target: Gal(b1-3)[Neu5Ac(a2-6)]GlcNAc(b1-4)Gal(b1-4)Glc
# In short: as §1
# [25] = molecular target: Gal(b1-4)GlcNAc(b1-2)Man(a1-3)[Man(a1-6)]Man(b1-4)GlcNAc(b1-4)GlcNAc
# In short: as §1
# [26] = molecular target: Gal(b1-4)GlcNAc(b1-2)[Gal(b1-4)GlcNAc(b1-4)]Man(a1-3)[Gal(b1-4)GlcNAc(b1-2)[Gal(b1-4)GlcNAc(b1-6)]Man(a1-6)]Man(b1-4)GlcNAc(b1-4)GlcNAc
# In short: as §1
binder,measurement,setting,value
B160 (Bifidobacterium sp) (protein) MVSHNKRIVAALAAVAAMGIGLAGCGGSDTAGDTKSGSDGGVVNITYMHRLPDSEGMTLVNDIVAKWNKEHPNIQVKATKFDGNAADMIKKLETDVKAGNAPDLAQVGYAEVPEVFTKGLLQDVTDEAAKYKDDFASGPFALMQVDGKTYGLPQDTGPLTYFYNAAEFEKLGITVPKTADELIETAKKTAAQGKYIMTFTPDEAMMMMSGQAGASGPWYKVDGNSWVVNTQTKGSKAVADVYQQLIDNKAALTNPRWDASFDNSIQSGQLIGTVAAAWEAPLFIDSAGGTGAGEWKVTQLGDWFGNGTKTGANGGSGVAVLKGSKHPAEAMEFLDWFNTQVDDLVSQGLVVAATTADAKTPQKWSDYFSGQDVMAEFKTANDNMGDFTYMPGFSAVGAAMKQTAAKAADGSAKVSDVFDTAQKTSVDTLKNLGLSVKE,glycan array binding signal (z-score),[1],-0.134
same,glycan array binding signal (z-score),[2],-0.168
same,glycan array binding signal (z-score),[3],-0.163
same,glycan array binding signal (z-score),[4],-0.15
same,glycan array binding signal (z-score),[5],-0.126
same,glycan array binding signal (z-score),[6],-0.135
same,glycan array binding signal (z-score),[7],-0.164
same,glycan array binding signal (z-score),[8],-0.14
same,glycan array binding signal (z-score),[9],-0.145
same,glycan array binding signal (z-score),[10],-0.176
same,glycan array binding signal (z-score),[11],-0.166
same,glycan array binding signal (z-score),[12],-0.093
same,glycan array binding signal (z-score),[13],11.7
same,glycan array binding signal (z-score),[14],6.25
same,glycan array binding signal (z-score),[15],8.55
same,glycan array binding signal (z-score),[16],4.36
same,glycan array binding signal (z-score),[17],4.98
same,glycan array binding signal (z-score),[18],5.11
same,glycan array binding signal (z-score),[19],8.35
same,glycan array binding signal (z-score),[20],6.21
same,glycan array binding signal (z-score),[21],5.45
same,glycan array binding signal (z-score),[22],6.55
same,glycan array binding signal (z-score),[23],-0.141
same,glycan array binding signal (z-score),[24],6.71
same,glycan array binding signal (z-score),[25],-0.176
same,glycan array binding signal (z-score),[26],-0.18

# Reference: the supplement of paper PMC8728848
